Source: PubChem
p53 reactivator: mutant p53 re-activation in reporter cells; AID 504706; H1299 p53-A138V BP100-luciferase reporter, luminescence, 24 h; hit rate 0.063% among 320,000; Potency, µM (top dose mostly 92.2 µM), hits mostly activators; also: nearly all actives have a fitted effect of over 45% in size
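H1299 (p53-null), stable ts p53-A138V + BP100-Luc; 1000 cells/well, Opti-MEM/10% FBS; cpd 4 pt, 1:5; 24 h, 37 deg C, 5% CO2; detection reagent 10 min RT; luminescence.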
Nrf2 block: blocks Nrf2 signaling; A549 ARE-Fluc reporter, luciferase luminescence, 18-24 h; Potency, µM (titrated, usually from 46 µM), hits mostly inhibitors; hit rate 2.1% among 360,000; also: nearly all actives have a fitted effect of over 60% in size
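Nrf2 function is reported as luminescence of an ARE-controlled luciferase in A549 cells. Compounds were tested at several concentrations, and a CellTiter-Fluor read on the same wells flagged cytotoxicity.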
Nrf2 activator: Nrf2 pathway activation; AREc32 ARE-luciferase reporter (MCF7-derived line), luminescence, 24 h; Potency, µM (doses to about 46.1 µM), hits mostly activators; hit rate 0.31% among 410,000; also: nearly all actives have a fitted effect of over 65% in size
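AREc32 cells carrying an ARE-driven firefly luciferase, 1000 cells/well in OPTI-MEM with 5% FBS, dosed after overnight attachment and incubated 24 hr at 37 deg C. Steady-Glo luminescence read after 30 min at RT.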
A549 tox: kills or reduces viability of A549 cells in Nrf2 counter-screen; A549 ARE-Fluc cells, CellTiter-Fluor viability, 18-24 h; Potency, µM (highest dose often 46 µM), hits mostly inhibitors; hit rate 0.16% among 390,000
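A549 ARE_Fluc cells in 5% FBS OPTI-MEM were exposed to compounds in concentration-response for 18-24 h at 37 deg C. Viability was read by CellTiter-Fluor fluorescence (Ex 405/Em 525) after 30 min, before the luciferase read.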
BRCA1 expr act: activators of BRCA1 expression; MCF7-BRCA1-FFLuc reporter, luminescence, 48 h; response scale: scaled: vehicle 0%, 10 µM genistein 100%; Potency, µM (highest dose often 46.1 µM), hits mostly activators; hit rate 1.1% among 380,000; also: nearly all actives have a fitted effect of over 80% in size
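Quantitative HTS in MCF7 cells stably reporting BRCA1 expression via firefly luciferase. Compound treatment lasts 48 h at 37 °C in phenol-red free MEM. Activation is expressed relative to genistein at 10 microM and DMSO.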
IL2 activator: activates IL-2 in a cell-based reporter assay; activation, % (series mostly up to about 46 µM); AID 652025; IL-2 activation reporter assay, cell-based qHTS; stimulated with anti-CD3/CD4/CD28 beads; in transgenic mouse T cells; hit rate 0.065% among 360,000; in the data active = activation above about 50%; inconclusive = mostly about 30% to 49%
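Readout: EGFP and DsRed signals by fluorescent plate cytometry. Unstimulated transgenic mouse T cells received compound 60 min before antibody-bead stimulation, then incubated 18 h at 37 degrees C.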
Hits are given with their value; - = inactive; ? = inconclusive; . = no result given; [ ] = remark or other dose. A selection: hits, their analogues and other compounds. The true share with any hit is near 3.2%. Unless noted, calls follow the shape of the dose curve; as a rule, active = well fitted curve in the direction sought with a large enough effect; inconclusive = small, poorly fitted or top-dose-only effect, or another doubt; inactive = no such curve, though single readings can be large; an effect the other way counts as inactive or inconclusive.

SMILES | p53 reactivator | Nrf2 block | Nrf2 activator | A549 tox | BRCA1 expr act | IL2 activator
COc1ccc(CN2C(=O)C(NC(=O)c3ccc(C)cc3)(C(F)(F)F)N=C2c2ccccc2)cc1 (configuration not stated) | . | - | - | - | - | .
CCN(CC)CCNc1cccc2sc3ccccc3c(=O)c12 | . | . | - | . | - | -
CCC(=O)C1=C(c2ccc(F)cc2)N(C(=O)CC)n2c(nnc2-c2ccc(OC)cc2)S1 | . | . | - | - | . | .
CNC(=O)c1cnc2sc(N3CCC(C)CC3)nn2c1=O | . | ? | - | - | . | .
COC(=O)c1sccc1NC(=O)c1c(Cl)cccc1Cl | - | ? | - | - | - | -
O=C(Nc1ccc(Oc2ccccc2)nc1)C1CCN(Cc2cccc(F)c2)CC1 | - | 18.4µM | - | ? | - | -
COc1ccc(CCNCC(=O)Nc2ccc(C)c(S(=O)(=O)N(C)C)c2)cc1 | - | - | - | - | - | -
COc1ccc(-n2cc(C(=O)NCCc3ccc(C)cc3)c3ccccc3c2=O)cc1 | . | 18.4µM | - | - | . | .
CCc1ccc(C(=O)c2cn(CC(=O)Nc3ccc(F)c(F)c3)c3cc(OC)c(OC)cc3c2=O)cc1 | . | ? | - | - | - | .
COc1ccc(-n2nnnc2-c2cnc(N3CCCC3)nc2C(F)(F)F)cc1 | - | 18µM | - | - | - | -
Cc1ccc(CNC(=O)C(=O)NCC(c2ccc3c(c2)OCO3)N2CCOCC2)cc1 (configuration not stated) | . | . | - | - | . | .
Cc1ccc(S(=O)(=O)Nc2ccc(C(=O)N3CCN(c4ccccc4O)CC3)cc2)cc1[N+](=O)[O-] | - | 15µM | - | - | - | -
Cc1ccc(C2CC(C(F)(F)F)n3nc(C(=O)NCc4c(C)nn(C)c4C)c(Cl)c3N2)cc1 (configuration not stated) | - | 11.6µM | - | - | - | -
CC(=O)Nc1ccc(S(=O)(=O)N2CCN(S(=O)(=O)c3ccc4c(c3)OCCO4)CC2)cc1 | . | ? | . | - | . | .
Cc1ccc(C)c(NC(=O)Cn2ncc3c([nH]c4ccccc43)c2=O)c1 | . | - | - | - | . | .
COc1cc2cnc(-c3ccsc3)cc2cc1OC | - | - | 4.47µM | - | - | -
Cc1ccc(CN2CCCn3nc(C(=O)NCC(C)c4ccccc4)cc3C2=O)cc1 (configuration not stated) | . | . | - | - | . | .
COc1ccc(-c2nnc(-c3cccs3)o2)cc1OC | ? | . | - | - | 5µM | -
COc1ccc(OC)c(CNS(=O)(=O)c2ccc(-c3cc(C(F)(F)F)on3)s2)c1 | . | 16.4µM | - | - | . | .
C/C(=N\NC(=O)c1cc(-c2cccnc2)nc2ccccc12)c1ccc(O)cc1O | ? | 15µM | - | ? | - | -
COc1cccc(-c2nc(CS(=O)(=O)CC(=O)NC3CCCC3)c(C)o2)c1 | - | 20.6µM | - | - | - | -
Cc1cc(C)c2c(n1)sc1c(=O)n(-c3cc(Cl)ccc3C)nnc12 | . | ? | - | ? | . | .
O=C(NCc1ccccc1)c1ccc2c(c1)CCN2S(=O)(=O)c1ccc(Cl)cc1 | . | - | - | - | . | .
CCCCCN1C(C(=O)c2ccccc2)=C(NC(=O)c2ccccc2Cl)c2ccccc2S1(=O)=O | . | - | - | - | . | .
Cc1cccc(NC(=S)/N=C(\N)Nc2nc(C)c3cc(C)ccc3n2)c1 | - | - | - | ? | - | -
SMILES | p53 reactivator | Nrf2 block | Nrf2 activator | A549 tox | BRCA1 expr act | IL2 activator
CCc1ccc(-c2nc(CS(=O)CC(=O)NCCc3ccc(Cl)cc3)c(C)o2)cc1 (configuration not stated) | . | . | - | - | . | .
CC(C)[C@H](NC(=O)c1ccccc1F)C(=O)Nc1nc2c(s1)CCCC2 | ? | - | - | - | - | -
Cc1nc2cc(NC(=O)c3ccc([N+](=O)[O-])s3)ccc2s1 | - | 6.51µM | - | - | - | -
O=C(Cn1cc(SCc2ccc(F)cc2)c2ccccc21)N1CCOCC1 | 28µM | - | - | - | - | -
Oc1ccc(C[C@H]2CNC(=S)N2CC2CCCN2C[C@H](Cc2ccccc2)N2C[C@H](Cc3ccc(O)cc3)N(CCc3ccccc3)C2=S)cc1 (some centres not stated) | . | 15µM | - | ? | - | -
Clc1ccc(-c2ccc(CNCC3CCCO3)o2)cc1 (configuration not stated) | - | ? | - | - | 10µM | -
CC1Cc2cc(S(=O)(=O)CCC(=O)Nc3ccc(OC(F)(F)F)cc3)ccc2N1C(=O)C1CC1 (configuration not stated) | . | 23.1µM | - | - | . | .
COC(=O)c1sccc1NC(=O)c1csc(C)c1 | - | . | 5µM | ? | - | -
CN(C)c1ccc(CNC(=O)c2cc3ccccn3n2)cc1 | . | ? | - | - | . | .
CCCCCCCCCCCCCCCC[n+]1ccc(/C=N/O)cc1 | - | 16µM | - | - | - | -
CCN(CC)S(=O)(=O)c1cccc(NC(=O)C2CC(=O)N(c3ccc4c(c3)OCCO4)C2)c1 (configuration not stated) | - | 23µM | - | - | - | -
COc1ccc(OC(C)c2nnc(N)s2)cc1 (configuration not stated) | - | - | - | - | - | -
O=C(O)CC(CC(=O)Nc1ccc(-n2ccc(C(F)(F)F)n2)cc1)c1ccccc1 (configuration not stated) | - | - | - | - | - | -
COc1ccc(/C=C/C(=O)Nc2cccc(S(=O)(=O)NC3=NCCCCC3)c2)cc1 | - | - | - | - | 7.94µM | -
COc1ccc(Nc2ncnc3c2cnn3-c2ccc(C)cc2C)cc1 | . | . | - | - | . | .
CCn1c(-c2ccc(S(=O)(=O)N3CCOCC3)cc2)csc1=Nc1ccc(C)c(Cl)c1 | . | ? | - | - | . | .
COc1ccc(C(=O)Oc2ccc(=O)n(-c3ccccc3)n2)cc1 | - | 1.64µM | - | . | - | -
CCn1nccc1C(=O)Nc1cc(Cl)ccc1Cl | - | - | - | - | - | -
CCN(CC)CCNC(=O)c1ccc2c(c1NCCO)C(=O)c1ccccc1C2=O | - | 3.3µM | - | ? | - | -
Cc1cccc(-c2noc(CCCC(=O)NC3CCCC3)n2)c1 | - | 9.2µM | - | - | - | -
N#Cc1ccc(-c2cccnc2)nc1SCc1ccc(Cl)cc1Cl | - | - | - | - | - | -
N/C(=N\OC(=O)c1ccco1)c1cccc(Br)c1 | - | ? | 4.47µM | - | - | -
COc1ccccc1N(C)S(=O)(=O)c1ccc(C(=O)Nc2ccc3nc(C)sc3c2)cc1 | - | 18.4µM | -[9.22 µM] | - | - | -
O=C(c1ccccc1)c1cc2cc(Cl)ccc2[nH]1 | ? | ? | - | - | 10µM | -
CN(C)c1ccc2nc3c(=O)[nH]c(=O)nc-3n(CC(O)C(O)C(O)CO)c2c1 (configuration not stated) | - | ? | - | 10.3µM | - | -
